# Source: PubChem BioAssay (National Center for Advancing Translational Sciences (NCATS))
# An excerpt weighted towards active compounds, which were near 19% of everything screened.
# DT40 TDP1 no CPT: qHTS for Inhibitors of human tyrosyl-DNA phosphodiesterase 1 (TDP1): qHTS in cells in absence of CPT; DT40 Tdp1-/- hTDP1 cells, no CPT, ATP luminescence, 48 h; Potency, µM (series often up to 46.2 µM), for inactives: top-dose activity change, negative = growth inhibition, usual class: inhibitors; actives 15% (n = 420,000); note: potency is the fitted concentration of half-maximal effect; nearly all actives have a fitted effect of over 55% in size
#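 Readout: luminescence from CellTiter-Glo after 30 min in the dark at RT. Cells: DT40 Tdp1-/- with stable hTDP1, 400/well. Exposure: compounds alone, ≥48 hr, 37 °C.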
# TDP1 cell CPT: qHTS for Inhibitors of human tyrosyl-DNA phosphodiesterase 1 (TDP1): qHTS in cells in presence of CPT; chicken DT40 Tdp1-/-;hTDP1 cells + 20 nM CPT, ATP luminescence, 48 h; Potency, µM (titrated, usually from 46.2 µM), without a hit: at the highest dose activity change, negative = growth inhibition, hits mostly inhibitors; actives 12% (n = 420,000); AID 686979, 2013; note: potency is the fitted concentration of half-maximal effect; nearly all actives have a fitted effect of over 55% in size
#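 Chicken DT40 Tdp1-/- cells complemented with human TDP1, 400 cells/well, exposed to compounds plus 20 nM camptothecin for at least 48 h at 37 C; viability read as ATP content by CellTiter-Glo luminescence.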
# HT1080 IDH1KD tx: qHTS for induction of synthetic lethality in tumor cells producing 2HG: qHTS for the HT-1080-IDH1KD cell line. Potency, µM (top dose mostly 46.1 µM), for the others: top-dose activity, negative = toxicity, actives largely listed as cytotoxic. HT-1080 IDH1 knockdown viability, ATP luminescence, 48 h. actives 2% (n = 360,000);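 note: potency is the fitted concentration of half-maximal effect; 0% = DMSO wells and -100% = cell-free medium wells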
#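 Knockdown cells (IDH1KD HT-1080) received compounds 2 h after plating at 750 cells/well and were kept 48 h at 37 °C in 5% FBS RPMI. A CellTiter-Glo luminescence read gave % activity for curve fitting.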
# HT1080-NT tox: qHTS for induction of synthetic lethality in tumor cells producing 2HG: qHTS for the HT-1080-NT fibrosarcoma cell line | Potency, µM (top dose mostly 46.1 µM), without a hit: at the top dose activity, negative = less viability, usual class: cytotoxic | HT-1080-NT fibrosarcoma viability, CellTiter-Glo ATP luminescence, 48 h | actives 1.6% (n = 360,000);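 note: NT is the 2HG producing partner of a matched IDH1 knockdown line; potency is the fitted concentration of half-maximal effect; 0% = DMSO-treated cells and -100% = media-only wells without cells; nearly all actives have a fitted effect of over 55% in size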
#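 Read-out is CellTiter-Glo luminescence after 10 minutes at room temperature, following 48 hours' compound treatment of HT-1080-NT cells (750 cells/well, RPMI, 5% FBS, 37 degrees C).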
# IL-1B inflam inh: qHTS for Inhibitors of Inflammasome Signaling: IL-1-beta AlphaLISA Primary Screen; THP-1 LPS/ATP IL-1B secretion, AlphaLISA, 16 h; active compounds read low; activity change, % at 57.5 µM; actives 4.7% (n = 360,000); in the data active = activity change below about -50%; inconclusive = mostly about -30% to -49%
#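 THP-1 cells pretreated 1 hr with compounds (up to 57.5 uM final), then stimulated with LPS (250 ng/mL final) plus ATP (1.25 mM final); secreted IL-1B measured by AlphaLISA after 16 hr, decreased signal indicating inhibition.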
# * = called active by the depositor; ? = inconclusive; . = no result given; [ ] = remark or other dose. Unless noted, calls come from the whole dose curve; as a rule, active = well fitted curve in the direction sought with a large enough effect; inconclusive = small, poorly fitted or top-dose-only effect, or another doubt; inactive = no such curve, though single readings can be large; an effect the other way counts as inactive or inconclusive. Unless noted, % is set by controls: 0 for no effect and ±100 for the full control effect.
SMILES,DT40 TDP1 no CPT,TDP1 cell CPT,HT1080 IDH1KD tx,HT1080-NT tox,IL-1B inflam inh
COc1ccc(C(=O)N(CN2CCCC2=O)c2ccc(C)cc2)cc1,15µM*,?,-10%,-4%,22
COc1ccc(C(=O)O/N=C(\N)Cc2ccc([N+](=O)[O-])cc2)c(OC)c1,1.8µM*,1.3µM*,18µM*,?,-11
CCCCCN(C(=O)CCC(=O)OCC(=O)c1c(C)cc(C)cc1C)c1c(N)n(CCCC)c(=O)[nH]c1=O,?,?,-9%,-14%,-77*
COc1ccc(CCNC(=O)C2=CCN(S(=O)(=O)c3ccc(F)cc3)CC2)cc1OC,-19%,-20%,0%,0%,-5
CSCCC(=O)Nc1cc(S(=O)(=O)N2CCOCC2)ccc1N1CCN(C)CC1,-15%,-13%,11%,17%,-72*
COc1ccc(Cn2c(-c3ccc(C)cc3)nc3c(c(=O)c4ccccc4n3C)c2=O)cc1,?,15µM*,?,?,1
Cc1cccc(Oc2sc(C(=O)c3ccccc3)c(N)c2C#N)c1,?,?,?,?,-86*
Cc1ccc(NC(=O)C2(C)CCN2C(=O)Cc2ccc(-c3ccccc3)cc2)cc1 (stereo not given),16µM*,16µM*,?,?,-1
CN(C)c1ccc(Nc2ncnc3ccc(Br)cc23)cc1,?,?,-6%,-4%,-10
CC1(C)CC(=O)C=C(NCCO)C1,-23%,-7%,3%,7%,17
C=C(C)C1Cc2nc(N)nc(C)c2C1 (stereo not given),-14%,-14%,5%,3%,25
Cc1cc(C(=O)OCC(=O)NC(=O)C2CCCCC2)ccc1[N+](=O)[O-],7%,-4%,.,.,.
CSC1=NC(C(Cl)(Cl)Cl)N=C(c2ccccc2)N1 (stereo not given),3.7µM*,2.6µM*,21µM*,?,40
CCN(CC)c1ccc(NC(=O)CSc2n[nH]c(-c3ccco3)n2)cc1,23µM*,?,2%,0%,7
CN(C)C(CNc1ccc([N+](=O)[O-])cc1C#N)c1ccccc1 (stereo not given),0%,2%,18%,3%,2
C=CCC1C=C(Cc2ccccc2)CC(CC=C)N1 (stereo not given),23µM*,18µM*,-17%,-2%,-3
CCCCCn1cnc2c(sc3nc4c(cc32)CSC(C)(C)C4)c1=O,10µM*,?,-2%,-9%,9
C=CCn1c(=N)n(CC(=O)c2ccccc2)c2ccccc21,?,?,-19%,-2%,?
CC(C)n1cc(CN2CCC(C(=O)Nc3cccc(-c4cccc(Cl)c4)c3)CC2)cn1,?,?,?,18µM*,-25
CCN(CC)c1ccc(/C=C2\C(=O)N(c3nnc(C)c(=O)[nH]3)N=C2C)cc1,18µM*,13µM*,?,?,-98*
CCOC(=O)CN=C1CC(C)(C)CC2=C1Sc1ncnc(N(C)C)c1N2,23µM*,13µM*,?,6%,28
O=C(NCc1ccccc1Cl)c1csc([C@H]2C[C@H](O)[C@@H](CO)O2)n1,-2%,5%,0%,13%,-4
CCOC(=O)c1c(NC(=O)COC(=O)CNC(=O)c2ccco2)sc(C)c1C,?,5.8µM*,-10%,-3%,-6
COC(=O)COc1cccc2c(=O)n(CC(=O)Nc3ccc4c(c3)OCCO4)ccc12,-13%,-15%,?,-5%,-50*
O=C(NCC(c1cccnc1)N1CCc2ccccc21)c1cccc(F)c1 (stereo not given),21µM*,15µM*,.,.,.
SMILES,DT40 TDP1 no CPT,TDP1 cell CPT,HT1080 IDH1KD tx,HT1080-NT tox,IL-1B inflam inh
COc1ccc(C)cc1NC(=O)C(=O)c1cn(CC(=O)N2CCCC2)c2ccccc12,18µM*,?,3%,-3%,0
CCOC(=O)C(=Cc1ccc(N(C)C)cc1)C(=O)c1ccccc1,?,16µM*,?,?,-75*
CCOC(=O)C1CCN(c2cc3c(cc2NC(=O)c2ccc(OC)c(OC)c2)n(C)c(=O)n3C)CC1,5.8µM*,9.2µM*,-1%,1%,9
O=c1[nH]c2cc3c(cc2cc1C(c1nnnn1Cc1ccccc1)N1CCCCCC1)OCCO3 (stereo not given),?,16µM*,-4%,-19%,-15
O=C(Cn1ncc2c3ccccc3n(Cc3ccccc3F)c2c1=O)NC1CCCCCC1,15µM*,7.3µM*,.,.,.
Cn1nc(C(F)(F)F)cc1Oc1ncc(C(F)(F)F)cc1Cl,-8%,-3%,14%,12%,-8
CCN(CCNC(=O)C1CCCN(Cc2nc(-c3ccc(OC)cc3)oc2C)C1)c1ccccc1 (stereo not given),23µM*,16µM*,-30%,?,-73*
Cc1cnc(CNc2cc(-c3ccoc3)ncn2)cn1,4%,0%,.,.,.
CCCCc1cc(=O)oc2c(C)c(OCC(=O)N3CCCC3)ccc12,?,?,-1%,0%,?
COc1cc[n+]([O-])cc1[N+](=O)[O-],2.3µM*,?,20%,18%,-19
COC(=O)c1ccc(-n2c(C)cc(/C=N/Nc3nc(C)cc(=O)[nH]3)c2C)cc1,16µM*,15µM*,-13%,0%,13
Cc1nc2sc(C(c3cccs3)N3CCN(Cc4ccccc4)CC3)c(O)n2n1 (stereo not given),-4%,23µM*,-1%,0%,-28
Cc1cc(OCC(=O)Nc2nc3c(s2)CCCC3)cc(C)c1Cl,?,-29%,.,.,.
CSc1cccc(NC(=O)CN(c2ccc(C)cc2C)S(C)(=O)=O)c1,?,-10%,-25%,-4%,-3
NC1=C(O)C(=O)C(c2ccccc2)O1 (stereo not given),5%,-9%,1%,6%,5
Nc1ccnc(Oc2ccc(F)cc2)c1,-3%,20%,11%,?,4
Cc1ccc(S(=O)(=O)NCCC(=O)N2CCC(C)CC2)cc1,9%,10%,6%,3%,16
CC(C)(C)[C@H]1COC(=O)CC/C=C\C[C@H](CC(=O)N(CCO)Cc2ccccc2)C(=O)N1,0%,?,1%,-4%,16
CCOc1ccc(/C=N/OCC(=O)Nc2cc(S(=O)(=O)N3CCOCC3)ccc2OC)cc1,-25%,-11%,0%,-3%,-13
